Active and inactive are the calls of the source.
Assays:
[1] = small molecules captured by biotinylated probe aFSTL3 – biochemical, small-molecule microarray, fluorescence 635/667, stem cell growth factor project, primary screen (AID 1064); conditions: higher = more signal;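 note: measures binding of the biotinylated anti-FSTL3 antibody to printed compounds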
[2] = binders from COS7 lysate, DM2A8 probe, primary screen, torsin A project, cell lysate, small-molecule microarray, fluorescence 635/667 (AID 1065); conditions: higher = more signal, COS7 lysate expressing mutant human TOR1A
[3] = small molecules captured by biotinylated probe aFGF2 – biochemical, small-molecule microarray, fluorescence 635/667, stem cell growth factor project, primary screen (AID 1067); conditions: higher = more signal;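 note: measures binding of biotinylated aFGF2 protein to printed compounds on slides; z-score merges feature fluorescence and signal-to-noise across triplicate slides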
[4] = small molecules captured by biotinylated probe aFGF10 – biochemical, small-molecule microarray, fluorescence 635/667, stem cell growth factor project, primary screen (AID 1071); conditions: higher = more signal;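 note: score merges 667 nm spot intensity and signal to noise from triplicate slides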
[5] = target: Neurogenic locus notch homolog protein 2 (Homo sapiens) (UniProt Q04721); assay: small molecules binding Notch2 protein – biochemical, small-molecule microarray, 635 nm fluorescence, stem cell growth factors, primary screen (AID 1073); conditions: higher = more signal
[6] = target: Pro-neuregulin-1, membrane-bound isoform (Homo sapiens) (UniProt Q02297); assay: small molecules binding neuregulin-1 protein – biochemical, small-molecule microarray, fluorescence 635/667, psychiatric disease protein project, primary screen (AID 1075); conditions: NRG1 binding, 635 nm fluorescence, higher = more signal;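 note: score combines 667 nm spot fluorescence with signal to noise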
[7] = system: Neuregulin-1 EGF-like domain; assay: small molecules binding NRG1 EGF domain – biochemical, small-molecule microarray, 635 nm fluorescence, primary screen (AID 1081); conditions: higher = more signal;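 note: binding of the protein to compounds printed on small-molecule microarray slides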
[8] = FRG1 expression reporter modulators in myotubes – cell-based, C2C12 myotubes, firefly/Renilla luciferase, luminescence, FRG1 inhibition for FSHD, primary screen (AID 1084); conditions: FRG1 promoter luciferase, higher = more signal, called active from +8 up or from −8 down
[9] = small molecules captured by biotinylated probe aFST – biochemical, small-molecule microarray, fluorescence 635/667, stem cell growth factor project, primary screen (AID 1086); conditions: higher = more signal;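 note: score merges 667 nm fluorescence with signal-to-noise of each printed compound spot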
[10] = binders of probe aHhip on microarray, primary screen, stem cell growth factor project, biochemical, small-molecule microarray, fluorescence 635/667 (AID 1087); conditions: higher = more signal;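 note: score merges spot fluorescence at 667nm with spot signal to noise ratio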
[11] = system: PRMT1 (protein arginine N-methyltransferase 1); assay: small molecules binding arginine methyltransferase PRMT1 – biochemical, small-molecule microarray, 635 nm fluorescence, primary screen (AID 1088); conditions: higher = more signal;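 note: binding of Prmt1 protein to compounds spotted on small-molecule microarray slides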
[12] = growth effects on S. cerevisiae YJM789 – YJM789 clinical isolate, OD600, 24 h, basal, primary screen (AID 1089); conditions: higher = more signal, called active from +8 up or from −8 down;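 note: growth of clinical yeast isolate S. cerevisiae YJM 789 seeded 1000 cells per well; test concentration not given here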
[13] = S. pombe growth modifiers, basal conditions – strain 972, OD600, 24 h, no modulator, primary screen (AID 1090);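 note: basal condition with compound alone and no growth modifier present; test concentration not given here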; conditions: S. pombe 972 growth, higher = more signal, called active from +8 up or from −8 down
[14] = budding yeast growth modifiers under rapamycin – strain BY4716, OD600, 96 h, primary screen (AID 1091); note: test concentration not given here; conditions: S. cerevisiae BY4716 + rapamycin, higher = more signal, called active from +8 up or from −8 down
[15] = target: Torsin-1A-interacting protein 2 (Homo sapiens) (UniProt Q8NFQ8); assay: small molecules binding lysate-expressed LULL1 – cell lysate, human LULL1 lysate, 635/667 nm fluorescence, primary screen (AID 1092); conditions: small-molecule microarray, hLULL1 lysate binding, 635 nm fluorescence; higher = more signal;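 note: probe is lysate of COS7 cells overexpressing human LULL1; score merges per-feature 667 nm fluorescence with signal-to-noise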
[16] = optical density change of DRC41 E. coli – strain DRC41, OD650, 24 h, E. coli filamentation project, primary screen (AID 1093);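 note: MC1000 strain lacking acrAB efflux and sulA so SOS filamentation is blocked; test concentration not given here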; conditions: E. coli DRC41 growth, higher = more signal, called active from +8 up or from −8 down
[17] = probe aLefty2 binding to arrayed compounds – biochemical, biotinylated probe, 635/667 nm fluorescence, primary screen (AID 1094); conditions: small-molecule microarray, higher = more signal;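 note: score merges spot fluorescence near 667 nm with spot signal-to-noise ratio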
[18] = system: Noggin (protein binding on small-molecule microarray); assay: small molecules binding Noggin protein – biochemical, 635/667 nm fluorescence, primary screen (AID 1095); conditions: 635 nm fluorescence, higher = more signal;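 note: score merges 667 nm feature fluorescence with signal to noise over triplicate slides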
[19] = target: Neurogenic locus notch homolog protein 3 (Homo sapiens) (UniProt Q9UM47); assay: small molecules binding NOTCH3 protein – biochemical, 635/667 nm fluorescence, primary screen (AID 1096); conditions: small-molecule microarray, 635 nm fluorescence, higher = more signal
[20] = probe aEGFR binding to arrayed compounds – biochemical, biotinylated probe, 635/667 nm fluorescence, primary screen (AID 1097); conditions: small-molecule microarray, higher = more signal;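 note: probe is a biotinylated anti-EGFR antibody binding compounds printed on slides; score combines fluorescence near 667 nm and signal to noise of each spot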

Neurogenic locus notch homolog protein 2 (Homo sapiens), sequence (Q04721 whole entry, looked up, canonical isoform): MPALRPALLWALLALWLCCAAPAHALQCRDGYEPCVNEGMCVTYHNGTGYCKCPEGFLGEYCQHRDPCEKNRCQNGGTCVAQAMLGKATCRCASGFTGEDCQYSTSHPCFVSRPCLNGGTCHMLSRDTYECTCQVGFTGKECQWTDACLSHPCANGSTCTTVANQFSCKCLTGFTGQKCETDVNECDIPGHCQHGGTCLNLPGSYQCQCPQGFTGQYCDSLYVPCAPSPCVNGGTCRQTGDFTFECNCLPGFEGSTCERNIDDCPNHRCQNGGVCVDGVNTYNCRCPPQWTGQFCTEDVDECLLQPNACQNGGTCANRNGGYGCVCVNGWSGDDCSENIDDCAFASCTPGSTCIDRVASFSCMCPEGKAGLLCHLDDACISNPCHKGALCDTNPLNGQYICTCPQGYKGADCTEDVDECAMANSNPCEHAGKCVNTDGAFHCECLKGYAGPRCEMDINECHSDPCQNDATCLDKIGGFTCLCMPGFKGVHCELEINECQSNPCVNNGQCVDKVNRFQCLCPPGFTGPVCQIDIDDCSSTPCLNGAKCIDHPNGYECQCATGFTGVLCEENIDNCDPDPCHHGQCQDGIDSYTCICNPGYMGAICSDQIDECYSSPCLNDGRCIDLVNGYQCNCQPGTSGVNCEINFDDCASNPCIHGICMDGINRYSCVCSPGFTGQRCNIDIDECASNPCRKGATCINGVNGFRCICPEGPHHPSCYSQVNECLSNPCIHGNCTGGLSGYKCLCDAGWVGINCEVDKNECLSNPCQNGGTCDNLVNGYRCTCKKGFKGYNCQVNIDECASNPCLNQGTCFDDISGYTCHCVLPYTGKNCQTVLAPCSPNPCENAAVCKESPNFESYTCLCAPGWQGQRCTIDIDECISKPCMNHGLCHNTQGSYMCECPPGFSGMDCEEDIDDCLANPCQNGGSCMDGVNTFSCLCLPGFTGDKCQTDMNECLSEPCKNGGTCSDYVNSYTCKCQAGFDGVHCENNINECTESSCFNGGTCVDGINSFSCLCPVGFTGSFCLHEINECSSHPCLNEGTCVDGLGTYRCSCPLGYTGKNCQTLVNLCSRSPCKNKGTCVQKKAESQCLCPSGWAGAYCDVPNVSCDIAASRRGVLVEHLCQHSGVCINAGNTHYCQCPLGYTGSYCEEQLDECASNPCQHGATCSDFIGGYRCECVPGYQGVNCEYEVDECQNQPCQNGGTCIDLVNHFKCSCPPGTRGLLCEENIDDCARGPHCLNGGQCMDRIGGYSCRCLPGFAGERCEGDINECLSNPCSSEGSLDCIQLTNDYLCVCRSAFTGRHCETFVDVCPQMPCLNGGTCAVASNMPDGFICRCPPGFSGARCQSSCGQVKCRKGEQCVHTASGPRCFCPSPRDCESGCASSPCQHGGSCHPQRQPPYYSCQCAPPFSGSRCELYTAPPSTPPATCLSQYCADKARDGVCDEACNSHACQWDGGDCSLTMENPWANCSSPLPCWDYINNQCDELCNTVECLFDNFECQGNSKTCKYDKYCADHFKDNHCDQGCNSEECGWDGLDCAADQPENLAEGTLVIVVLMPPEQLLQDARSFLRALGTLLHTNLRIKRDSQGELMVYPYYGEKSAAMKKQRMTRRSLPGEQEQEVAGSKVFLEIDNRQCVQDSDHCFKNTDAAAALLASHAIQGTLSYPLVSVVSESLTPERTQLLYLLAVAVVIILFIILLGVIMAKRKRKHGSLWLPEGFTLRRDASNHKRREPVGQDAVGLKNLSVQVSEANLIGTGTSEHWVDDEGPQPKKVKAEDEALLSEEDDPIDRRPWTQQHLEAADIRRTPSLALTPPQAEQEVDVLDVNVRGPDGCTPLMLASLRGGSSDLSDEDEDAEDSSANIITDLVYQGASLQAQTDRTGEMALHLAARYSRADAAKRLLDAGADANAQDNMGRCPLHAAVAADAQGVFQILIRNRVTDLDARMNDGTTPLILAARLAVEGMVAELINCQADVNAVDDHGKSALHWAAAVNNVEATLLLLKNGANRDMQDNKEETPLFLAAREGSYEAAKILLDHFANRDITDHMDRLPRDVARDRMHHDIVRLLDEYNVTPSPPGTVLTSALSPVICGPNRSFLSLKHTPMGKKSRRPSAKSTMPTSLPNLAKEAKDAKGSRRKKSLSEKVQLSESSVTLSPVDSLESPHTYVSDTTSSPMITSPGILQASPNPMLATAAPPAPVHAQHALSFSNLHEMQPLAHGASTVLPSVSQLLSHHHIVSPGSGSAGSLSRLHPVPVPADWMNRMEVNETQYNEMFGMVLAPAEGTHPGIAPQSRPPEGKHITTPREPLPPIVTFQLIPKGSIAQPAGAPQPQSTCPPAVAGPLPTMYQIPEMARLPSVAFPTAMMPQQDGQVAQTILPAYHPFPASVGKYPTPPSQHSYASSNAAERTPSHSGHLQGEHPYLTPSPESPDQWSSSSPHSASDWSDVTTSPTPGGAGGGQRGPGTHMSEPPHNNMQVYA
Neurogenic locus notch homolog protein 3 (Homo sapiens), sequence (Q9UM47 whole entry, looked up): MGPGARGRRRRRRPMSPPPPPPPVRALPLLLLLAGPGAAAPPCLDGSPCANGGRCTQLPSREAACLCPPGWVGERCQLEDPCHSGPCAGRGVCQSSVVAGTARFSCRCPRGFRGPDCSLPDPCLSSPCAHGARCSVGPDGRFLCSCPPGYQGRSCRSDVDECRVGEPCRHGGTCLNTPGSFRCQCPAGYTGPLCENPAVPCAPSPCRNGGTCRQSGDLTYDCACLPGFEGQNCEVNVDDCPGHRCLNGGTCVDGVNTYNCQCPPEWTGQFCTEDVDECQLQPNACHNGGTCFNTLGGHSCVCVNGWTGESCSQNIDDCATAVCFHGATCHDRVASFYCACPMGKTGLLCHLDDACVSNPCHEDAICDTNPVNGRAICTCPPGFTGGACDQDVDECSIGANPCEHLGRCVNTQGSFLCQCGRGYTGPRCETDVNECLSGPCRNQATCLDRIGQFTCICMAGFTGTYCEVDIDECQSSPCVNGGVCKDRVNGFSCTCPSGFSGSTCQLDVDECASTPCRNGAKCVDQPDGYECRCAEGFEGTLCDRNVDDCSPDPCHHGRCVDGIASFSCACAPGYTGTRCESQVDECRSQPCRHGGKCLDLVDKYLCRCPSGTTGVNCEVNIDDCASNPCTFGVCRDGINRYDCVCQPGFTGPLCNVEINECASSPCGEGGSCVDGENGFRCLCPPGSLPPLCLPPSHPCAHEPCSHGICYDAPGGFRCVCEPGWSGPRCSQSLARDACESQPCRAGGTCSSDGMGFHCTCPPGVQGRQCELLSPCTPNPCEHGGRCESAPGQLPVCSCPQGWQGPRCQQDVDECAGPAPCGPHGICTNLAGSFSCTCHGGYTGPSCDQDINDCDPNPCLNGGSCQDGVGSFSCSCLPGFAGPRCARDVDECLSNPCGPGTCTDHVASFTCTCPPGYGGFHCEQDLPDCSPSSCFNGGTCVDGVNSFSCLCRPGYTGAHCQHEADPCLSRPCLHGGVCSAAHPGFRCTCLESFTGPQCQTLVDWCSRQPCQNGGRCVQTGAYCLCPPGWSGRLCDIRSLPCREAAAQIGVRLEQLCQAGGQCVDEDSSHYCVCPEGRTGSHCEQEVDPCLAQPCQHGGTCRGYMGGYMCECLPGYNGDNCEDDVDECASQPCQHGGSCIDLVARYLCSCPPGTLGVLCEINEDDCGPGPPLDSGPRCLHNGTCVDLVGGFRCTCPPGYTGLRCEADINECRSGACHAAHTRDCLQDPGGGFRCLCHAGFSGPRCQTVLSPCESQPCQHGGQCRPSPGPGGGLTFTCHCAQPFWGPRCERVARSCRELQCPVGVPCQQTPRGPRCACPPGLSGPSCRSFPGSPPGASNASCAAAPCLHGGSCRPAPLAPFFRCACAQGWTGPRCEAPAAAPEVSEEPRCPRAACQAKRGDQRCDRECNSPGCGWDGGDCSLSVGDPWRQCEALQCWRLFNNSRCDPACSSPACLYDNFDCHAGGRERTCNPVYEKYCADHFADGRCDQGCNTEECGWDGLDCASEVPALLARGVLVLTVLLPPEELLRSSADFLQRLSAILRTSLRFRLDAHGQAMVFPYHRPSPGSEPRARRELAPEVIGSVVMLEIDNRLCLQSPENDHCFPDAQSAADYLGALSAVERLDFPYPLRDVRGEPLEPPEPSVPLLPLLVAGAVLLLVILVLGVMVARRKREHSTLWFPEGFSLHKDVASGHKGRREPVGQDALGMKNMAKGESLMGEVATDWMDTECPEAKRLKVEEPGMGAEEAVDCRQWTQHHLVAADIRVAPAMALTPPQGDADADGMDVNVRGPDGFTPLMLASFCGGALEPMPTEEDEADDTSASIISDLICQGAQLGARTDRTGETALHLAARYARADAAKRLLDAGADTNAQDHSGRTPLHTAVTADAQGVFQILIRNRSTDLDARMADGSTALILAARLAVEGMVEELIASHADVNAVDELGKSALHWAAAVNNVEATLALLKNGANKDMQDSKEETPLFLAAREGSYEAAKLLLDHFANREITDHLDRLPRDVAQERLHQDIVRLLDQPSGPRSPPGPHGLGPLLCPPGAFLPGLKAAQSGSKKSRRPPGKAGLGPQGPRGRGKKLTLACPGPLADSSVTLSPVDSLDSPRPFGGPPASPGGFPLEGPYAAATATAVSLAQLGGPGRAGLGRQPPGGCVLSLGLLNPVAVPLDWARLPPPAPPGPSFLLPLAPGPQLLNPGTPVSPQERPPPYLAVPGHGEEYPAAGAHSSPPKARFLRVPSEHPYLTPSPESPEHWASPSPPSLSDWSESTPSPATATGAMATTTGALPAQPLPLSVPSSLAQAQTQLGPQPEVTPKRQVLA

Structure (SMILES)	composite z-score [1]	composite z-score [2]	composite z-score [3]	composite z-score [4]	composite z-score [5]	composite z-score [6]	composite z-score [7]	z-score [8]	composite z-score [9]	composite z-score [10]	composite z-score [11]	z-score [12]	z-score [13]	z-score [14]	composite z-score [15]	z-score [16]	composite z-score [17]	composite z-score [18]	composite z-score [19]	composite z-score [20]
COc1cccc([C@H]2Oc3ccc(OC)cc3C(=NOC[C@@H](C)[C@H](OCc3ccccc3)C(C)C)[C@@H]2O)c1	-0.108	0.435	-0.004	0.431	0.203	-0.201	0.686	3.29 (inactive)	1.33	0.0274	0.169	0.0741 (inactive)	0.399 (inactive)	0.588 (inactive)	0.77	-0.0364 (inactive)	-0.341	0.0758	0.0869	0.0229
Cc1ccc(S(=O)(=O)NC(CCc2ccccc2)CC(=O)C(C)(C)C)cc1 (stereo not given)	-0.651	0.339	-0.228	0.711	0.747	0.132	0.459	-3.04 (inactive)	0.195	-0.261	1.09	-1.18 (inactive)	-1.76 (inactive)	0.269 (inactive)	0.69	0.361 (inactive)	0.422	0.409	1.14	0.045
CCOC(=O)C1=NO[C@@]2(C=C(Br)C3(OCCCO3)[C@H]3O[C@H]32)C1	0.224	0.0735	-0.116	1.05	0.282	-0.467	0.646	0.0274 (inactive)	0.248	0.0972	-0.481	0.74 (inactive)	0.664 (inactive)	-0.291 (inactive)	0.0603	0.292 (inactive)	0.105	1.42	0.91	-0.004
O=C1C[C@@H](O)[C@@H](O)[C@@H]2[C@@H]3C(=O)N(c4cccc(Oc5ccccc5)c4)C(=O)[C@@H]3CC[C@H]12	-0.499	0.247	-0.0985	0.206	0.484	0.241	0.413	-0.0447 (inactive)	0.167	-0.153	-0.129	0.157 (inactive)	0.462 (inactive)	0.469 (inactive)	0.685	0.378 (inactive)	-0.156	0.292	1.02	-0.145
CCN1C(=O)[C@H]2[C@H]3[C@H](O)[C@H](O)CC(=NO[C@@H](C)c4cn([C@H](CO)Cc5ccccc5)nn4)[C@@H]3CC[C@H]2C1=O	-0.687	0.387	-0.0704	0.859	1.51	0.256	0.971	0.345 (inactive)	0.759	-0.226	1.14	0.149 (inactive)	0.718 (inactive)	0.726 (inactive)	1.28	0.194 (inactive)	-0.264	0.387	0.988	0.0346
CC(C)=CCCC(C)=CCON=C1C[C@@H](O)[C@@H](O)[C@@H]2[C@@H]3C(=O)N(c4cccc(Oc5ccccc5)c4)C(=O)[C@@H]3CC[C@@H]12	-0.473	-0.314	-0.0962	0.341	0.521	0.938	0.972	0.508 (inactive)	0.34	-0.0994	0.355	0.164 (inactive)	-0.153 (inactive)	-0.184 (inactive)	1.15	0.951 (inactive)	-0.124	-0.283	0.751	-0.0302
CCCCC#C[C@@H]1C=C[C@H](Oc2ccc(C(=O)OC)cc2)[C@@H](COC(=O)OCC)O1	-0.367	0.956	-0.0874	0.495	0.65	0.338	0.733	-2.03 (inactive)	0.153	0.178	0.888	0.143 (inactive)	-19.5 (active)	-0.611 (inactive)	0.508	0.197 (inactive)	-0.115	0.198	0.531	-0.0051
C[C@@H](c1ccccc1)N1C(=O)[C@H]2[C@H]3[C@H](O)[C@H](O)CC(=NOCc4ccccc4)[C@H]3CC[C@H]2C1=O	-0.393	0.0852	-0.0667	0.0945	0.39	0.381	1.22	-0.405 (inactive)	0.317	-0.0383	1.3	0.435 (inactive)	0.107 (inactive)	0.0942 (inactive)	2.38	-0.0659 (inactive)	-0.0942	0.374	0.354	-0.0424
CCOC(=O)[C@H](CC(C)C)NC(=O)CCC1CC(OC(=O)NCc2cccc3ccccc23)CC2(CCCC(COC(=O)NCCC(C)C)O2)O1 (stereo not given in full)	-0.403	0.141	-0.0547	0.176	0.193	-0.0205	0.602	0.164 (inactive)	-0.128	0.003	0.554	-3.9 (inactive)	-2.7 (inactive)	-1.89 (inactive)	0.691	-0.77 (inactive)	-0.221	0.543	0.144	0.0031
CO[C@@H]1COC(=O)[C@@H](C)COC(=O)[C@@H](C)NC(=O)CC=C[C@@H]1C	-0.538	0.544	-0.133	0.231	0.198	-0.308	0.675	0.156 (inactive)	-0.235	-0.342	1.55	-2.2 (inactive)	-1.61 (inactive)	-2.47 (inactive)	-0.963	-0.801 (inactive)	-0.154	1.6	-0.0403	-0.0041

From PubChem BioAssay
